In ChEMBL document CHEMBL1961873, “Compounds: GSK PKIS; Assays: Nanosyn kinase panel” (2012):
Where “and” joins values, the source holds several entries; their conditions need not be identical. Equal entries are not always repeated.

Legend:
[1] = target: MAP/microtubule affinity-regulating kinase 3 (Homo sapiens) (UniProt P27448); details: at 1 µM;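 further: reported values are averaged percent inhibition of MARK3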
[2] = target: T1, MAP/microtubule affinity-regulating kinase 4 (Homo sapiens) (UniProt Q96L34); details: at 0.1 µM
T1 sequence (whole entry): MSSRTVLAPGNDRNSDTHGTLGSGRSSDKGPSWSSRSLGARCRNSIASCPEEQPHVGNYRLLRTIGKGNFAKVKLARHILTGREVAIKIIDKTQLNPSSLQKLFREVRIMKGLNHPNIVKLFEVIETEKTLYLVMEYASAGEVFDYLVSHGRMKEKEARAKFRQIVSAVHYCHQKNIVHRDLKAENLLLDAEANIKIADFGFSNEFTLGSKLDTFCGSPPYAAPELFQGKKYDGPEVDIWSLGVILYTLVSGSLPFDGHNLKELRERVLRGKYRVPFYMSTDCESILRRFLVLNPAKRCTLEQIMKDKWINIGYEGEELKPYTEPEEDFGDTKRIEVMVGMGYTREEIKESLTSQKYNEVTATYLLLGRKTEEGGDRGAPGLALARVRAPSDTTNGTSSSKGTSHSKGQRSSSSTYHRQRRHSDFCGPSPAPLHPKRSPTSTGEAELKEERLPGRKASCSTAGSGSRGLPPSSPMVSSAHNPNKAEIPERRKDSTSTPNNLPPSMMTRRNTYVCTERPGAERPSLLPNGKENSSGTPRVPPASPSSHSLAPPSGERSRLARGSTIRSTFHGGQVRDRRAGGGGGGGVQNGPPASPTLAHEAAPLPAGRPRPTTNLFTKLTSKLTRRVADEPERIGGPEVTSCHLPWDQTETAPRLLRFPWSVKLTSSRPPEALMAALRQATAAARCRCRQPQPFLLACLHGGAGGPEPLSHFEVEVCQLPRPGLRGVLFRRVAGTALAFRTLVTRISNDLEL

[3] = target: T1, MAP/microtubule affinity-regulating kinase 4 (Homo sapiens); details: at 1 µM
[4] = target: Maternal embryonic leucine zipper kinase (Homo sapiens) (UniProt Q14680); details: at 0.1 µM
[5] = target: Maternal embryonic leucine zipper kinase (Homo sapiens) (UniProt Q14680); details: at 1 µM
[6] = target: MAP kinase-interacting serine/threonine-protein kinase 1 (Homo sapiens) (UniProt Q9BUB5); details: at 0.1 µM
[7] = target: MAP kinase-interacting serine/threonine-protein kinase 1 (Homo sapiens) (UniProt Q9BUB5); details: at 1 µM
[8] = target: MAP kinase-interacting serine/threonine-protein kinase 2 (Homo sapiens) (UniProt Q9HBH9); details: at 0.1 µM
[9] = target: MAP kinase-interacting serine/threonine-protein kinase 2 (Homo sapiens) (UniProt Q9HBH9); details: at 1 µM
[10] = target: Serine/threonine-protein kinase MARK2 (Homo sapiens) (UniProt Q7KZI7); details: at 0.1 µM
[11] = target: Serine/threonine-protein kinase MARK2 (Homo sapiens) (UniProt Q7KZI7); details: at 1 µM
[12] = target: PAS domain-containing serine/threonine-protein kinase (Homo sapiens) (UniProt Q96RG2); details: at 0.1 µM
[13] = target: PAS domain-containing serine/threonine-protein kinase (Homo sapiens) (UniProt Q96RG2); details: at 1 µM
[14] = target: Phosphorylase b kinase gamma catalytic chain, skeletal muscle/heart isoform (Homo sapiens) (UniProt Q16816); details: at 0.1 µM
[15] = target: Phosphorylase b kinase gamma catalytic chain, skeletal muscle/heart isoform (Homo sapiens) (UniProt Q16816); details: at 1 µM
[16] = target: T2, Phosphorylase b kinase gamma catalytic chain, liver/testis isoform (Homo sapiens) (UniProt P15735); details: at 0.1 µM
T2 sequence (whole entry): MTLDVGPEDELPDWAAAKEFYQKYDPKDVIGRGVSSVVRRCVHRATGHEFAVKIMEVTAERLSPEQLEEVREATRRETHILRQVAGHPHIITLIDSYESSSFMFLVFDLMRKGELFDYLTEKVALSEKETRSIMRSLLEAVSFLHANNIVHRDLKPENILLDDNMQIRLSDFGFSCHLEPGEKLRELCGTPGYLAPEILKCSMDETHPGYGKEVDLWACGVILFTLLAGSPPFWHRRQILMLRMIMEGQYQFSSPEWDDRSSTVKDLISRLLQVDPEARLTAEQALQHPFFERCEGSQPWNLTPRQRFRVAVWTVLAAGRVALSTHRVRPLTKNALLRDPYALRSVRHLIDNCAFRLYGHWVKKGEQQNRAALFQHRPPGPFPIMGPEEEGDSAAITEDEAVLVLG

[17] = target: T2, Phosphorylase b kinase gamma catalytic chain, liver/testis isoform (Homo sapiens); details: at 1 µM
[18] = target: Serine/threonine-protein kinase pim-1 (Homo sapiens) (UniProt P11309); details: at 0.1 µM
[19] = target: Serine/threonine-protein kinase pim-1 (Homo sapiens) (UniProt P11309); details: at 1 µM
[20] = target: Serine/threonine-protein kinase pim-2 (Homo sapiens) (UniProt Q9P1W9); details: at 0.1 µM;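 further: reported value is the mean percent inhibition of PIM2, measured in the GSK PKIS kinase inhibitor set screen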
Sequence of Serine/threonine-protein kinase pim-2 (Homo sapiens) (Q9P1W9 whole entry, looked up): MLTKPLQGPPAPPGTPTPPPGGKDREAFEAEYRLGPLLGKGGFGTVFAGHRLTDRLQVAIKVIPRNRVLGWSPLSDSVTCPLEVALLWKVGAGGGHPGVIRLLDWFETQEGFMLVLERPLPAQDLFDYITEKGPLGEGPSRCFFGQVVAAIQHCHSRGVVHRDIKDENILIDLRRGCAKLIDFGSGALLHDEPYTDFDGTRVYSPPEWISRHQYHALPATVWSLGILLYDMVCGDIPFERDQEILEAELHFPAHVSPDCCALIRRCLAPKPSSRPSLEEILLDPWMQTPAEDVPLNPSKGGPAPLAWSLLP

Sequence of MAP kinase-interacting serine/threonine-protein kinase 2 (Homo sapiens) (Q9HBH9 whole entry, looked up): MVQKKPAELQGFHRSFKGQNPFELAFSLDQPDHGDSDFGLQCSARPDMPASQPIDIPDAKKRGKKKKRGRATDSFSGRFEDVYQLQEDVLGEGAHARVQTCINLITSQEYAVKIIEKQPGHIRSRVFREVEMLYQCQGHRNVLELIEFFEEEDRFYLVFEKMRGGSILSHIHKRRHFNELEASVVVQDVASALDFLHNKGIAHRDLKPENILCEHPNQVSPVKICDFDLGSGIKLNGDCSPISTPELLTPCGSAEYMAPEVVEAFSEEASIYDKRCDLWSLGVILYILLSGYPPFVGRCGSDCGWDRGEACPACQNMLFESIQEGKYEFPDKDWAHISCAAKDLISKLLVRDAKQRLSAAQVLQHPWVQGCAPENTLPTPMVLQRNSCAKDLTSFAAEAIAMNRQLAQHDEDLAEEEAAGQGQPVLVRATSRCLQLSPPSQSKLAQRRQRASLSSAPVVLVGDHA
Sequence of PAS domain-containing serine/threonine-protein kinase (Homo sapiens) (Q96RG2 whole entry, the tested form may be a part, canonical isoform): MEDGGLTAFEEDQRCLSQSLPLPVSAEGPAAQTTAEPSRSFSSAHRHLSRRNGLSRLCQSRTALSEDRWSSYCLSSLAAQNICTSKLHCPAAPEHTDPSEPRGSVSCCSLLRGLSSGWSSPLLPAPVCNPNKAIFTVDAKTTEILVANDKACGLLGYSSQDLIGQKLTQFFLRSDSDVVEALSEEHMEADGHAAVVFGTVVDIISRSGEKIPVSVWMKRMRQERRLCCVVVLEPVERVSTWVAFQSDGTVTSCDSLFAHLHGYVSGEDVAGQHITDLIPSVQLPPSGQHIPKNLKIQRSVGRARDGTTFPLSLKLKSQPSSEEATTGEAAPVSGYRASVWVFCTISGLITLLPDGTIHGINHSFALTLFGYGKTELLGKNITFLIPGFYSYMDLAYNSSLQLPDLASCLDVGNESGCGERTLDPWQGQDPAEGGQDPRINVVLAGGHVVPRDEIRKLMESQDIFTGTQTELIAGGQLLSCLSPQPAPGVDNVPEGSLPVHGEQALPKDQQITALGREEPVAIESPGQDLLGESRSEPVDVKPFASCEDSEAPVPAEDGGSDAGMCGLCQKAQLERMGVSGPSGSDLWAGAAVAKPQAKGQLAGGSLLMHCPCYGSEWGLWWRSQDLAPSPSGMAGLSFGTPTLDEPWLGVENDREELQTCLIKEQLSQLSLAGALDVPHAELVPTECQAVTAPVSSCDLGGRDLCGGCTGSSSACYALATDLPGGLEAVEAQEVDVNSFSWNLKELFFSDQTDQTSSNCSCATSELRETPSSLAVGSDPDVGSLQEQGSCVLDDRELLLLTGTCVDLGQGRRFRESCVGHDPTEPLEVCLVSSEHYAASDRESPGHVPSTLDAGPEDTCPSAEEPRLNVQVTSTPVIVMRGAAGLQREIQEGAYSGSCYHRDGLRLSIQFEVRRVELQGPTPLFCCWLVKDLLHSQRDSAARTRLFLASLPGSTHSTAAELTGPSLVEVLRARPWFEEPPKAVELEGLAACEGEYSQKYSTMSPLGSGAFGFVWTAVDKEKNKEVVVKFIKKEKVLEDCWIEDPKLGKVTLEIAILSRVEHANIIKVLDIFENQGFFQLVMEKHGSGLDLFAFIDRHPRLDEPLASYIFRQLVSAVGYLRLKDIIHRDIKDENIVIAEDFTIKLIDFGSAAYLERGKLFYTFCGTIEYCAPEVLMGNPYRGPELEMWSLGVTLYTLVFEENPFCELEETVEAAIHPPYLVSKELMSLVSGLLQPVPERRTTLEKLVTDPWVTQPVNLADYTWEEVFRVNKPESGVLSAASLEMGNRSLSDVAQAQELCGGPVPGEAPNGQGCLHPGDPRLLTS
Sequence of Serine/threonine-protein kinase MARK2 (Homo sapiens) (Q7KZI7 whole entry, the tested form may be a part): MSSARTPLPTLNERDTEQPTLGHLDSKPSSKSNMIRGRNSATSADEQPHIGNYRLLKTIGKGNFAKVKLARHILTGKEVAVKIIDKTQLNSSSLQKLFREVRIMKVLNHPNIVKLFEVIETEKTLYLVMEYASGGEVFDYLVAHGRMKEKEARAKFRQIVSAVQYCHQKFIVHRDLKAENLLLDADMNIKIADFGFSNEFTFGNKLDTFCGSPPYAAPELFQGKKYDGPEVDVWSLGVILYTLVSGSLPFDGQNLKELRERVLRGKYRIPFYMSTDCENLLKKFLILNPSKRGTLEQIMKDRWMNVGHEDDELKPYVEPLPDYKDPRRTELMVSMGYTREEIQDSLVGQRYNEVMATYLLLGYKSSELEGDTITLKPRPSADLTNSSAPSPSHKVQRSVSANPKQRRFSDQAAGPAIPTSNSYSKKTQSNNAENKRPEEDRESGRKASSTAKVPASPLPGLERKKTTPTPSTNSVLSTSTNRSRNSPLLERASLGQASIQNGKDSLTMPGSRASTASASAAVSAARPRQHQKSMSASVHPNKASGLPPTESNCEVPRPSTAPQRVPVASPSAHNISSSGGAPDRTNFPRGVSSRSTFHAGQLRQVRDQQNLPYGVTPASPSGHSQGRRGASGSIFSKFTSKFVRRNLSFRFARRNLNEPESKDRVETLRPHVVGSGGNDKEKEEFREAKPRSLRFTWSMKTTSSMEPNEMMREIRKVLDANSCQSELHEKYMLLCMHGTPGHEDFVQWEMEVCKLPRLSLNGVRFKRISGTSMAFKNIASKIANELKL
Sequence of Maternal embryonic leucine zipper kinase (Homo sapiens) (Q14680 whole entry, looked up): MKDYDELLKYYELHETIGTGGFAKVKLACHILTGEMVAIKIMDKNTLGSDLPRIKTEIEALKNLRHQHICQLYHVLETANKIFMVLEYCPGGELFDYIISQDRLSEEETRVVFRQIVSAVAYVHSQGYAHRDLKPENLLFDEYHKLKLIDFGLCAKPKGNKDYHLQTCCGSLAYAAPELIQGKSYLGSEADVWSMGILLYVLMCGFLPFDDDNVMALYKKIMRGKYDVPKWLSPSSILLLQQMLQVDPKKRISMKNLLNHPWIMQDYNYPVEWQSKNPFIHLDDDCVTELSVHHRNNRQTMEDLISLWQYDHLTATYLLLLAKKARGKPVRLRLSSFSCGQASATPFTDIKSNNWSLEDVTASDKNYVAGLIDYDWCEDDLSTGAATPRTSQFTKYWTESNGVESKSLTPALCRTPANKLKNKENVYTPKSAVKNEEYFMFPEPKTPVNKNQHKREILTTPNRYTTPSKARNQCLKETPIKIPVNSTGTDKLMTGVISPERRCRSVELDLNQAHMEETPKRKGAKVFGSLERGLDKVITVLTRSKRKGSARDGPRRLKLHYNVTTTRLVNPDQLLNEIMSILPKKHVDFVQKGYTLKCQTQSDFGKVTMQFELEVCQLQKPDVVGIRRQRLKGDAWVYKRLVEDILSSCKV
Sequence of MAP kinase-interacting serine/threonine-protein kinase 1 (Homo sapiens) (Q9BUB5 whole entry, looked up): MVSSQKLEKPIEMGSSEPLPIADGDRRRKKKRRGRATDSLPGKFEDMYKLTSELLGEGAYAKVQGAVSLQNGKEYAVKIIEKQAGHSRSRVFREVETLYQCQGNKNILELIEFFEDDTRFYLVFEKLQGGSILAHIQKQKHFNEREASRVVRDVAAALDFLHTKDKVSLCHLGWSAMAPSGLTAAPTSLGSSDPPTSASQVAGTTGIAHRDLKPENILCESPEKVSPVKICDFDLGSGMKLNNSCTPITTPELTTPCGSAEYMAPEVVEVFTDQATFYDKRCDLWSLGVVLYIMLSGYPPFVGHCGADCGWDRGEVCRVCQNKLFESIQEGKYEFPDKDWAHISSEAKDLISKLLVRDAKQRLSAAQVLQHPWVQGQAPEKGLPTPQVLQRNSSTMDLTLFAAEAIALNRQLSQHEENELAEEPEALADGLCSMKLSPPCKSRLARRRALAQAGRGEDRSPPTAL
Sequence of Phosphorylase b kinase gamma catalytic chain, skeletal muscle/heart isoform (Homo sapiens) (Q16816 whole entry, looked up, canonical isoform): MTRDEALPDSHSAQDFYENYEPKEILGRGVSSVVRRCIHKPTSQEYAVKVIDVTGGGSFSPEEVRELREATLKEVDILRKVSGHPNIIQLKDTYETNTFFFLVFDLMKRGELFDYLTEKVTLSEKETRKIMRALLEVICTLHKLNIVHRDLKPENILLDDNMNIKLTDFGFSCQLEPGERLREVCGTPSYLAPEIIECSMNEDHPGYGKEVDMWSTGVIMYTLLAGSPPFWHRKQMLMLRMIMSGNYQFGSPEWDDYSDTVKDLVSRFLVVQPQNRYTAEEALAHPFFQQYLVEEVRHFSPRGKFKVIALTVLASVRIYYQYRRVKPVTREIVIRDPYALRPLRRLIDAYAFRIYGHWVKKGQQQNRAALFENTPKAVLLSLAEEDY
Sequence of Serine/threonine-protein kinase pim-1 (Homo sapiens) (P11309 whole entry, looked up): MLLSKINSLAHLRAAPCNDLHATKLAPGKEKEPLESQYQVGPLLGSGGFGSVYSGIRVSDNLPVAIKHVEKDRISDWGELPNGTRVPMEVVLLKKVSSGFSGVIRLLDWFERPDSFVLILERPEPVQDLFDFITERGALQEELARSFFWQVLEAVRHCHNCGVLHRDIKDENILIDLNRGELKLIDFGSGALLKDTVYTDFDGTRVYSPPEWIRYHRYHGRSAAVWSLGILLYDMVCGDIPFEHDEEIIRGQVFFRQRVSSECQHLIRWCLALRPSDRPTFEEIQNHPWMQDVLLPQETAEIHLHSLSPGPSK

| SMILES | inhibition [1] | inhibition [2] | inhibition [3] | inhibition [4] | inhibition [5] [%] | inhibition [6] | inhibition [7] | inhibition [8] | inhibition [9] | inhibition [10] | inhibition [11] | inhibition [12] | inhibition [13] | inhibition [14] | inhibition [15] | inhibition [16] | inhibition [17] | inhibition [18] | inhibition [19] | inhibition [20] |
| --- | --- | --- | --- | --- | --- | --- | --- | --- | --- | --- | --- | --- | --- | --- | --- | --- | --- | --- | --- | --- |
| O=C(O[C@H]1CN[C@H](C#Cc2cc3ncnc(Nc4ccc5c(ccn5Cc5cc(F)ccc5F)c4)c3s2)C1)N1CCOCC1 | 1.49% | 2.82% | 0.75% | 5.51% | 5.23 | 2.17% | 5.94% | 1.3% | 1.83% | 0.88% | -0.27% | 0.1% | -1.39% | 3.09% | 4.72% | 4.96% | 2.49% | 0.84% | 0.83% | 0.44% |
| OCCCNc1nccc(-c2c(-c3ccc(F)cc3)nn3cc(C(F)(F)F)ccc23)n1 | 3.84% | 0.24% | 2.09% | 0.52% | 2.27 | 2.61% | 6.2% | 2.75% | 3.6% | -1.06% | 1.92% | -0.08% | -2.07% | 2.26% | 5.59% | 2.88% | -0.79% | 0.12% | 1.6% | 0.32% |
| Cc1c2ccc(N(C)c3ccnc(Nc4cccc(S(N)(=O)=O)c4)n3)cc2nn1C | 5.76% | 2.63% | 5.35% | 3.62% | 3.67 | 1.23% | 4.05% | -0.12% | 3.7% | 1.14% | 4.84% | 0.26% | -1.92% | 4.4% | 7.27% | 4.88% | 3.28% | 0.43% | 1.01% | -3.44% |
| c1cnn2ncc(-c3ccnc(NCCCN4CCOCC4)n3)c2c1 | -0.34% | 1.05% | 2.05% | 4.35% | 11.9 | 4.1% | 10.9% | 1.64% | 7.83% | -1.43% | -1.01% | -1.6% | -2.98% | 4.51% | 4.16% | 4.4% | 2.46% | -0.24% | 1.23% | -0.27% |
| Nc1ncnc2occ(-c3ccc(NC(=O)Nc4cc(C(F)(F)F)ccc4F)cc3)c12 | 2.97% and -0.26% | 0.43% and 1.7% | 2.95% and 1.13% | -6.51% and -4.36% | – | 6.91% and 2.48% | 30% and 16.5% | 7.71% and 2.55% | 40.3% and 28.8% | -0.86% and -0.02% | 2.65% and 0.89% | 0.79% and 0.18% | 0.2% and -0.5% | 0.08% and -0.25% | 4.52% and 6.47% | 2.69% and -2.51% | -1.12% and -5.1% | 0.97% and 0.53% | 1.19% and 2.46% | 0.22% and 0.7% |
| NS(=O)(=O)c1cccc(N/C=C2\C(=O)Nc3ccccc32)c1 | 17% | 4.17% | 15.5% | 5.46% | 19 | 2.36% | 4.02% | 1.04% | 2.05% | 2.99% | 12.6% | -0.26% | -1.04% | 7.73% | 33.3% | 5.62% | 13.4% | 0.75% | 0.73% | -0.33% |
| COc1cccc(-n2ncc3c(N/N=C/c4ccc(C(=O)NCCN(C)C)cc4)ncnc32)c1 | 18.4% | 2.02% | 16.8% | 2.38% | 11.5 | 39.4% | 72.9% | 28.7% | 67.5% | 1.55% | 11.9% | 0.59% | -0.48% | 5.75% | 30.5% | 3.32% | 7.38% | 1.53% | 8.23% | 0.17% |
| CS(=O)(=O)CCNCc1ccc(-c2ccc3ncnc(Nc4ccc(OCc5ccccc5)cc4)c3c2)o1 | -0.22% | 2.33% | 1.3% | 6.32% | 3.76 | 2.89% | 6.82% | 3.2% | 15.7% | -0.24% | 1.67% | 0.96% | 0.95% | 4.83% | 4.75% | 4.78% | 4.2% | 1.47% | 1.03% | 0.19% |
| CCn1c(-c2nonc2N)nc2cncc(C(=O)NCCNC)c21 | 16.6% | 2.2% | 7.71% | 15.2% | 61.2 | 2.94% | 6.9% | 0.78% | 13.4% | -0.85% | 14% | 0.06% | 3.5% | 4.55% | 7.35% | 5.01% | 6.69% | 46.4% | 87% | 1.81% |
